Experiment [1] is described as follows: ATG_GLI_CIS: Attagene CIS-FACTORIAL HepG2 Assay for human Zinc Finger Protein GLI1 (AID 2282945). As to conditions: HepG2, Attagene cis-factorial reporter mRNA, GLI element; actives raise or lower the signal. The method in brief:
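HepG2 cells transiently transfected with cis-promoter multiplexed reporter units report endogenous transcription factor activity. After 24 h chemical exposure, reporter mRNA was quantified by RT-PCR, 6-FAM labelling, HpaI digestion and capillary electrophoresis, with bidirectional fitting against DMSO.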

A short description of experiment [2]: ATG_ISRE_CIS: Attagene CIS-FACTORIAL HepG2 Assay for human Interferon Regulatory Factor 1 (IRF1) binding to an Interferon-Stimulated Response Element (ISRE) (AID 2282948). As to conditions: HepG2 ISRE cis-reporter (Attagene), mRNA transcription readout; actives raise or lower the signal. The method, boiled down: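 Read-out: fluorescent RT-PCR products resolved by capillary electrophoresis, reporting endogenous transcription factor activity via ISRE-driven reporter mRNA in transfected HepG2 cells dosed for 24 h; gain or loss fitted relative to DMSO.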

A short description of experiment [3]: ATG_M_06_CIS: Attagene CIS-FACTORIAL HepG2 Assay for M06 Transcription Factor (Internal Marker) (AID 2282950). As to conditions: HepG2 Attagene CIS-FACTORIAL M06 internal marker reporter; actives raise or lower the signal. The method in brief:
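Serves as a background control readout. Transfected HepG2 exposed to compounds for 24 h, then reporter transcripts quantified by fluorescent RT-PCR and capillary electrophoresis. Both directions fitted against DMSO baseline.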

The target of experiment [4] is Hepatocyte nuclear factor 6 (Homo sapiens) (UniProt Q9UBC0). Description: ATG_HNF6_CIS: Attagene CIS-FACTORIAL HepG2 Assay for human Hepatocyte Nuclear Factor 6 (HNF6) (AID 2282952). As to conditions: HepG2 Attagene cis-factorial HNF6 reporter transcription; actives raise or lower the signal. The method in brief:
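Endogenous factor activity read in transiently transfected HepG2 via promoter-regulated reporter transcripts. RNA harvested 24 h post-dosing, reverse-transcribed, PCR-amplified, FAM-labelled, HpaI-digested and resolved by capillary electrophoresis; fitted in both directions against DMSO.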

Experiment [5] deals with Heat shock factor protein 1 (Homo sapiens) (UniProt Q00613). Description: ATG_HSE_CIS: Attagene CIS-FACTORIAL HepG2 Assay for human Heat Shock Transcription Factor 1 (HSE) (AID 2282953). As to conditions: HepG2 HSE cis-reporter, Attagene RNA transcription; actives raise or lower the signal. The method, boiled down:
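Endogenous transcription factor activity in transiently transfected HepG2, read as reporter mRNA by RT-PCR with fluorescent capillary electrophoresis after 24 h. Gain or loss of signal fitted versus DMSO baseline.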

Experiment [6] in a line: ATG_MRE_CIS: Attagene CIS-FACTORIAL HepG2 Assay for human Metal Responsive Element (MRE) (AID 2282954). Particulars: HepG2 MRE cis-reporter transcription, Attagene multiplex; actives raise or lower the signal. The method, boiled down: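 Readout: capillary electrophoresis of 6-FAM-labelled, HpaI-digested RT-PCR reporter products. System: HepG2 cells carrying transient multiplexed cis reporters, dosed 24 h. Analysis: bidirectional fit, DMSO baseline.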

Experiment [7] is described as follows: ATG_PBREM_CIS: Attagene CIS-FACTORIAL HepG2 Assay for human Phenobarbital-responsive Enhancer Module (PBREM) (AID 2282955). Particulars: HepG2 PBREM cis-reporter, Attagene multiplexed transcription; actives raise or lower the signal. The method in brief:
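Readout: reporter mRNA, fluorescent RT-PCR fragments separated by capillary electrophoresis. System: HepG2 transiently transfected with cis-regulated reporter units. Exposure: 24 h. Analysis: bidirectional, DMSO baseline.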

For experiment [8], the target named is Paired box protein Pax-6 (Homo sapiens) (UniProt P26367). Description: ATG_Pax6_CIS: Attagene CIS-FACTORIAL HepG2 Assay for human Paired Box 6 (PAX6) (AID 2282956). As to conditions: HepG2 CIS-FACTORIAL PAX6 reporter transcription, RNA readout; actives raise or lower the signal. The method, boiled down:
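Readout: reporter transcript fluorescence after RT-PCR and capillary electrophoresis. Cells: HepG2, transiently transfected with cis-regulated MRTUs. Exposure 24 h. Gain or loss of signal fitted bidirectionally relative to DMSO.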

A short description of experiment [9]: ATG_PXRE_CIS: Attagene CIS-FACTORIAL HepG2 Assay for human Pregnane X Receptor Element (PXRE) (AID 2282957). As to conditions: HepG2 Attagene CIS-FACTORIAL PXRE reporter, mRNA; actives raise or lower the signal. The method in brief: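 Reporter transcripts under endogenous PXR-responsive cis-regulation quantified from total RNA of transfected HepG2 cells 24 h post-dosing, via RT-PCR with fluorescent primer extension and capillary electrophoresis. Gain or loss of signal fitted against DMSO baseline.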

Experiment [10] in a line: ATG_PPRE_CIS: Attagene CIS-FACTORIAL HepG2 Assay for human Peroxisome Proliferator-activated Response Element (PPRE) (AID 2282958). As to conditions: HepG2 PPRE cis-element reporter, Attagene transcription factor profiling; actives raise or lower the signal. The method, boiled down:
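After human HepG2 hepatoma cells were transiently transfected with cis-promoter reporter constructs, they were exposed to test chemicals for 24 hours. Reporter RNA was then reverse-transcribed, PCR-amplified, FAM-labeled, HpaI-digested and quantified by capillary electrophoresis.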

Experiment [11] is described as follows: ATG_RORE_CIS: Attagene CIS-FACTORIAL HepG2 Assay for human RAR-related Orphan Receptor Element (RORE) (AID 2282959). As to conditions: HepG2 Attagene cis-factorial RORE reporter, mRNA; actives raise or lower the signal. The method in brief:
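Measured here: transcript induction of a cis-regulated reporter in HepG2 cells transiently transfected via FuGene 6. After 24 h, RNA was processed by RT-PCR and fluorescent capillary electrophoresis; DMSO defined baseline activity.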

A short description of experiment [12]: ATG_Sox_CIS: Attagene CIS-FACTORIAL HepG2 Assay for human SRY-box transcription factor (SOX) (AID 2282960). As to conditions: HepG2 Attagene cis-factorial SOX reporter, mRNA; actives raise or lower the signal. The method in brief: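 Using transiently transfected HepG2 cells, reporter transcription driven by cis elements was assessed 24 h after dosing. Signal was fluorescence of capillary-separated RT-PCR products, with DMSO defining baseline activity.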

Experiment [13] concerns the target Transcription factor Sp1 (Homo sapiens) (UniProt P08047). The experiment is described as follows: ATG_Sp1_CIS: Attagene CIS-FACTORIAL HepG2 Assay for human Specificity Protein 1 (Sp1) (AID 2282961). Particulars: HepG2 Sp1 cis-reporter transcription, actives raise or lower the signal. The method, boiled down: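 After transient transfection of HepG2 cells with cis-promoter reporter units and 24 h chemical treatment, reporter transcripts were quantified by RT-PCR and capillary electrophoresis fluorescence. Gain- and loss-of-signal fitted against DMSO.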

Experiment [14] in a line: ATG_SREBP_CIS: Attagene CIS-FACTORIAL HepG2 Assay for human Sterol Regulatory Element Binding (SREBP) (AID 2282962). Particulars: HepG2 Attagene cis-factorial SREBP reporter, mRNA; actives raise or lower the signal. The method in brief: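 Readout: fluorescent reporter-transcript peaks resolved by capillary electrophoresis after RT-PCR. Cells were human HepG2 carrying transfected cis-promoter reporter constructs, dosed for 24 h. Gain or loss of signal was fitted against DMSO controls.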

Experiment [15] addresses Signal transducer and activator of transcription 3 (Homo sapiens) (UniProt P40763). Description: ATG_STAT3_CIS: Attagene CIS-FACTORIAL HepG2 Assay for human Signal Transducer and Activator of Transcription 3 (STAT3) (AID 2282963). As to conditions: HepG2, Attagene cis-factorial STAT3 reporter transcription; actives raise or lower the signal. The method in brief: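 Uses human liver HepG2 transiently carrying cis-regulated reporter transcription units. Following 24 h dosing, reporter mRNA induction was detected by RT-PCR and capillary electrophoresis, analysed bidirectionally versus DMSO.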

Experiment [16] can be described thus: ATG_TA_CIS: Attagene CIS-FACTORIAL HepG2 Assay for human TA Basal Promoter (AID 2282964). Particulars: HepG2 Attagene CIS-factorial TA basal promoter reporter; actives raise or lower the signal. The method in brief: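 Background-control readout: TA basal promoter reporter mRNA, fitted in both directions relative to DMSO. Measured by RT-PCR and capillary electrophoresis 24 hours after treating HepG2 human liver cells transiently carrying multiplexed cis-regulated reporter constructs.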

Experiment [17] in a line: ATG_M_32_CIS: Attagene CIS-FACTORIAL HepG2 Assay for M32 Transcription Factor (Internal Marker) (AID 2282949).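 Note: background control marker of the multiplexed CIS panel rather than a real target.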 As to conditions: HepG2 Attagene cis-factorial M32 reporter, mRNA; actives raise or lower the signal. The method in brief:
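Using DMSO as baseline, bidirectional curve fits were applied to reporter mRNA signals. These came from transiently transfected HepG2 cells exposed for 24 h, with RNA analysed by RT-PCR, FAM primer extension, HpaI digestion and CE.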

Experiment [18] addresses Hypoxia-inducible factor 1-alpha (Homo sapiens) (UniProt Q16665). The experiment is described as follows: ATG_HIF1a_CIS: Attagene CIS-FACTORIAL HepG2 Assay for human Hypoxia Inducible Factor 1 (HIF1A) (AID 2282951). As to conditions: HepG2 Attagene cis-factorial HIF1a reporter transcription; actives raise or lower the signal. The method in brief: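 Endogenous-TF cis reporter readout, human HepG2 cells, 24 h incubation; mRNA detected via RT-PCR and capillary electrophoresis fluorescence; DMSO-normalised bidirectional fitting.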

Active and inactive are the calls of the source. Rule for the calls: active = hit-call score of the fitted dose curve at least 0.9, where 1 is the maximum; inactive = score below 0.9.

Hypoxia-inducible factor 1-alpha (Homo sapiens), sequence (Q16665 whole entry, looked up): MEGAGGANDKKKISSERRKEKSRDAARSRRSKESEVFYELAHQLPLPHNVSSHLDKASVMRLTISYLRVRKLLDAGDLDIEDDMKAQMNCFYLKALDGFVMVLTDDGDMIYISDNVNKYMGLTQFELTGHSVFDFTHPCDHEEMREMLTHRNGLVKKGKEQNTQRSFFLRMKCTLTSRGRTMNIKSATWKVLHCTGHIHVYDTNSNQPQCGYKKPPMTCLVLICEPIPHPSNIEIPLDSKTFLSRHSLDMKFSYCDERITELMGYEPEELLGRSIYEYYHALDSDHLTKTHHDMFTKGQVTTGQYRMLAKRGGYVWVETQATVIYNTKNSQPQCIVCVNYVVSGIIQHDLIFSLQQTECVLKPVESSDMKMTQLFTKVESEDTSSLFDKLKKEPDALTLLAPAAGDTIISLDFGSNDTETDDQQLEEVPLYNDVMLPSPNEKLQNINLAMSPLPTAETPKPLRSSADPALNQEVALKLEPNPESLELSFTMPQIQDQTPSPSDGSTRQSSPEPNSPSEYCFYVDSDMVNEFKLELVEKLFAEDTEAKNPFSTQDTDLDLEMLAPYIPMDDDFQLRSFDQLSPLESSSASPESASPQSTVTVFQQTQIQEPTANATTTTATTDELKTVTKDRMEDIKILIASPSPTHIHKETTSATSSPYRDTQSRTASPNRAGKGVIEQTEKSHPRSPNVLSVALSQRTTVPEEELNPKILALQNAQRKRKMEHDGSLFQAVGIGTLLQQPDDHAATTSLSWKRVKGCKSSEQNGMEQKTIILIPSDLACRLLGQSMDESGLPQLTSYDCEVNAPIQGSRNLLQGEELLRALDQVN
Signal transducer and activator of transcription 3 (Homo sapiens), sequence (P40763 whole entry, looked up): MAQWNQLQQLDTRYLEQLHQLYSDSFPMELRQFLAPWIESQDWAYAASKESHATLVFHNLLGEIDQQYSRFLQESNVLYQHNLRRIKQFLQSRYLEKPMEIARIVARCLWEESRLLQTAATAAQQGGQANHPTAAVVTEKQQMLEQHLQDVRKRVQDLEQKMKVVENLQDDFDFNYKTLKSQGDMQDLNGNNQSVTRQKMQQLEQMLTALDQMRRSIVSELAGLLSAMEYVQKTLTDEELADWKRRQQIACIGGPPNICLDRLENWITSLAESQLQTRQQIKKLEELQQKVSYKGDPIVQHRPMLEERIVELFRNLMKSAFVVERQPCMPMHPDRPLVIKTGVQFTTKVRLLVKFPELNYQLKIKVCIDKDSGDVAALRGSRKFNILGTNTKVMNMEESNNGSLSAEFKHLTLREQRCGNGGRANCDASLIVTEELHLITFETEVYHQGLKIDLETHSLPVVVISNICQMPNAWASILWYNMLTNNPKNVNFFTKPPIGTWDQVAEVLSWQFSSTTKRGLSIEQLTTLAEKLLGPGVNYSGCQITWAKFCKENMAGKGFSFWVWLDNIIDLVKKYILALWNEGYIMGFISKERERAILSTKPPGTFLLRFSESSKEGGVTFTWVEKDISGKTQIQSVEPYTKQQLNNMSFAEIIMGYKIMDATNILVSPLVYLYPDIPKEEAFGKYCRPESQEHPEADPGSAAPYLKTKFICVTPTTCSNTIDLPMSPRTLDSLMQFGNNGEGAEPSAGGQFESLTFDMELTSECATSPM
Transcription factor Sp1 (Homo sapiens), sequence (P08047 whole entry, looked up): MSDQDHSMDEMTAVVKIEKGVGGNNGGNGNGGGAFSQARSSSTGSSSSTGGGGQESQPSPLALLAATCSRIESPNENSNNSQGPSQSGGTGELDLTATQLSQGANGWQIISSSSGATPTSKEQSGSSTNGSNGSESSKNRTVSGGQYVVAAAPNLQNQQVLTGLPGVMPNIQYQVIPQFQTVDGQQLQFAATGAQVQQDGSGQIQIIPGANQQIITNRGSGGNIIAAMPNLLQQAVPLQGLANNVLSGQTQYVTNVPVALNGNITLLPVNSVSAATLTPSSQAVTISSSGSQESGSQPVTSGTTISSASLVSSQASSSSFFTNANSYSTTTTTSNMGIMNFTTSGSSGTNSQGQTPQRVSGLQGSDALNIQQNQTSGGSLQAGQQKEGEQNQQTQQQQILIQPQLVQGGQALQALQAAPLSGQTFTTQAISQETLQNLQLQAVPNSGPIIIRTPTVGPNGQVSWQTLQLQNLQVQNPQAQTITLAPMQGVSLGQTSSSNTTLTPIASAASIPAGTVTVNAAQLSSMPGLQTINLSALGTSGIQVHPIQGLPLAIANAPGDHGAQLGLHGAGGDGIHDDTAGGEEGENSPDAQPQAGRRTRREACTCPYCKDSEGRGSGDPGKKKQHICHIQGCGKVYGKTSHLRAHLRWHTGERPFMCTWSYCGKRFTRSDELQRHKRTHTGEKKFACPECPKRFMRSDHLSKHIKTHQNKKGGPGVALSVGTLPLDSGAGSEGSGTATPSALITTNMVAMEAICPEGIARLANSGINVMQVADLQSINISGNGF
Heat shock factor protein 1 (Homo sapiens), sequence (Q00613 whole entry, looked up): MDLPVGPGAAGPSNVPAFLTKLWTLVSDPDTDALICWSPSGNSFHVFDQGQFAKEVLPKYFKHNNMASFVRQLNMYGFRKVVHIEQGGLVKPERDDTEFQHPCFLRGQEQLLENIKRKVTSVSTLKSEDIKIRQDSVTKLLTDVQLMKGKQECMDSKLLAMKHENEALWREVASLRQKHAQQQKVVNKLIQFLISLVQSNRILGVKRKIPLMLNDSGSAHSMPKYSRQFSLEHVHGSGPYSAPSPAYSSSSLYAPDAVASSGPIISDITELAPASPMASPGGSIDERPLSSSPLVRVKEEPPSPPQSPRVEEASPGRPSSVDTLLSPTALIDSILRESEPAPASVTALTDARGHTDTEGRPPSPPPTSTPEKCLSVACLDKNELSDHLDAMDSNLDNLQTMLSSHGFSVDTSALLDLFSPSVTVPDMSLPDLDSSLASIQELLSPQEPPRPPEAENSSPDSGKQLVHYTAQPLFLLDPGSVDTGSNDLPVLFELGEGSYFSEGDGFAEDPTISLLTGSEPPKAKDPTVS
Paired box protein Pax-6 (Homo sapiens), sequence (P26367 whole entry, looked up): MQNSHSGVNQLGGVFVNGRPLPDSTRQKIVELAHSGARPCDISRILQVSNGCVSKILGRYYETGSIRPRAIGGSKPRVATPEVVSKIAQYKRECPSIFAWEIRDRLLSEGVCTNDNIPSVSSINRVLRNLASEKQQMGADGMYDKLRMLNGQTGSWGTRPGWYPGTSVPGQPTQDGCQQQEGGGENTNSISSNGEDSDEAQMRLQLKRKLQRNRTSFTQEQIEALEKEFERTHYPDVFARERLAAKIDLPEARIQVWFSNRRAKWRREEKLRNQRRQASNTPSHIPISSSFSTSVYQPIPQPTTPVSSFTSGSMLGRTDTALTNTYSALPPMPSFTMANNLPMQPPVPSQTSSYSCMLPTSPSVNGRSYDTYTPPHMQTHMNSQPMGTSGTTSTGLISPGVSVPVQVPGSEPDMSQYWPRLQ
Hepatocyte nuclear factor 6 (Homo sapiens), sequence (Q9UBC0 whole entry, looked up): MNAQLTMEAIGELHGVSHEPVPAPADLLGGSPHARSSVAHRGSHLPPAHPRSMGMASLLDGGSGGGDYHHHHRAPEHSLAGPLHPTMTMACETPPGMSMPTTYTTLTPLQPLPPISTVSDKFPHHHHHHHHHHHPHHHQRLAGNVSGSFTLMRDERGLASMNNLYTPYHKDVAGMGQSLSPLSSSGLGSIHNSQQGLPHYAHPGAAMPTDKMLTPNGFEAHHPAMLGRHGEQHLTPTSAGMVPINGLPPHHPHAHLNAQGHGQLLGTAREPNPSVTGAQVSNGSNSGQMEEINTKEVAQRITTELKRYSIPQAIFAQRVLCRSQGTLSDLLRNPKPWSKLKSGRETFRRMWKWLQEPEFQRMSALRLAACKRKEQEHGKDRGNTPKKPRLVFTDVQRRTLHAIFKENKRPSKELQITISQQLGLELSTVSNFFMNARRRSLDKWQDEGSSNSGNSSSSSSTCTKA

Regarding `Nc1cccc(N)n1`, the result in experiment [1], in experiment [2], in experiment [3], in experiment [4], in experiment [5] and in experiment [6] was inactive. The outcome in experiment [7], in [8], in experiment [9], in experiment [10], in experiment [11] and in experiment [12] was inactive. Moreover, the compound was called inactive in experiment [13], in [14], in [15] and in experiment [16].

For the compound `c1ccc2sc(SSN3CCOCC3)nc2c1`, the AC50 – broadly, the concentration giving half of the maximal activity seen – in [1] was 79.4 µM (active); in experiment [5], 69.6 µM (active); in [6] it was 123 µM (active); in experiment [8] it was 100 µM (active); in experiment [12] it was 138 µM (active); in experiment [13], 70.4 µM (active). In addition, the AC50 is 59.2 µM (active) in experiment [14] and 139 µM (active) in experiment [15]. Moreover, the compound was called inactive in experiment [2], in [17], in [3], in experiment [4], in experiment [9] and in experiment [16].

Consider `CC(C)C(=O)OCCc1ccccc1`, for which the call in experiment [1], in [2], in experiment [3], in [18], in [4] and in experiment [5] was inactive. Further, the outcome in experiment [8], in [9], in experiment [10], in [11], in experiment [13] and in experiment [14] was inactive. The call in [15] and in experiment [16] was inactive.

With `Cc1ccc(S(=O)(=O)N=C=O)cc1`, the call in experiment [1], in experiment [2], in [17], in experiment [3], in experiment [18] and in experiment [4] was inactive. For the same compound, the call in [5], in experiment [6], in experiment [9], in experiment [10], in experiment [11] and in experiment [12] was inactive. Further, the compound was classed as inactive in [13], in [14], in experiment [15] and in experiment [16].

Take `CCCCCCCC(=O)OCC`: the result in experiment [1], in experiment [2], in [17], in experiment [3], in experiment [18] and in experiment [4] was inactive. Also, the call in [5], in experiment [6], in [8], in experiment [9], in experiment [10] and in experiment [11] was inactive. Moreover, the compound was classed as inactive in experiment [12], in experiment [13], in [15] and in experiment [16].

For `CC1CCC(C(C)(C)S)C(=O)C1` (stereo unspecified), the outcome in experiment [1], in experiment [2], in experiment [17], in experiment [3], in experiment [18] and in experiment [4] was inactive. For the same compound, the compound was called inactive in experiment [5], in experiment [6], in [10], in experiment [11], in experiment [12] and in [13]. Further, the outcome in experiment [14] and in [15] was inactive. Moreover, the AC50 in experiment [9] is 2.13 µM (active).

Take `CCCC=C(C=O)CC`: the outcome in [1], in experiment [2], in experiment [17], in experiment [3], in [18] and in experiment [4] was inactive. For the same compound, the call in experiment [5], in [6], in experiment [7], in [8], in experiment [11] and in experiment [13] was inactive. Also, the result in experiment [14], in [15] and in experiment [16] was inactive.

The values above are taken from PubChem BioAssay (EPA / NIEHS).
